Test results published in the supplement of paper PMC6555819.

Test system: RARa homodimer (NR concentration 270 nM)
Test: PBM binding z-score (relative to random genomic background probes); higher = stronger binding; sequences stand for … in GC…GCGATTGACAGCGTAGAATGAAGG
Outline: (§1)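 Scanned fluorescence from custom Agilent 4×180K protein-binding microarrays was regression-normalized. Binding z-scores use random background probes as reference. Ligand-free nuclear receptor dimers were incubated on the arrays for 1 h and detected with antibodies against each partner (one per run).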

Question: With TAGACTAGGTCATTCAGGGGCCAGTATAGAAAGC as the sequence, how does the PBM binding z-score read?
Answer: 0.508

Question: How did the PBM binding z-score turn out when TGTGCTAGGTCAGTTGGTCAGCTAACGAGCTGCC was run?
Answer: -0.296

Question: For TTACCACGGTGAAGGTCGTTGATCCCTCTGTAGA, which PBM binding z-score is on record?
Answer: -0.497

Question: How did the PBM binding z-score turn out when TTACCAAGGTGAGCTGAGGTCGTTCATCCAACTC was run?
Answer: -0.552

Question: Which PBM binding z-score does the source give for ATCGGAAGGTCGACGAGGTGAGTATACACCGTTT here?
Answer: -0.26

Question: With CCAGACAGGTGAAAGGTAACTTAGTCTGGTACGC as the sequence, how does the PBM binding z-score read?
Answer: 0.346

Question: With AGTCAAAGTTCAGGGCGAGGTAACGTAAAGCACG as the sequence, how does the PBM binding z-score read?
Answer: 1.23

Question: For TCTGGTTGGTCACGGAGGTCACACACGACGGGTA, which PBM binding z-score is on record?
Answer: 2

Question: TTACCAAGGTTAAGGTCGTTGATCCCTCTGTAGA was tested. Which PBM binding z-score did it give?
Answer: -0.0492

Question: How did the PBM binding z-score turn out when CCTCGGAGGACAAGAGGAGGTCAGAGCTGCCAGA was run?
Answer: 0.29

Question: For GCTTACGGGTCAAAGGATATAGCATGAATAGAAT, which PBM binding z-score is on record?
Answer: 0.713

Question: CGTCCAAGGTAAAAGGTCAGTGAAGAGATGACGG was tested. Which PBM binding z-score did it give?
Answer: 1.15

Question: How did the PBM binding z-score turn out when CGTCCAAGGTCAGGGTCAGTGAAAGAGACTCGAA was run?
Answer: 1.34

Question: For ATCTCTAGGTAAAGTTCGGTGAAAGATCGATAGA, which PBM binding z-score is on record?
Answer: 1.22

Question: For CAAACTAGGTCGAGGTCAAAGTCGGTTTGTGCCA, which PBM binding z-score is on record?
Answer: 0.547

Question: How did the PBM binding z-score turn out when CCTAACGGGTCACGAGGTTATAGCACGACGAGCG was run?
Answer: 1.42

Question: CAAACTAGGTCACGAAAGGCCAAAGTCGAATGAC was tested. Which PBM binding z-score did it give?
Answer: 0.983

Question: With CGTGCAAGGTCAATGCTAGGTCAGTGAAAGCATT as the sequence, how does the PBM binding z-score read?
Answer: 0.996

Question: Which PBM binding z-score does the source give for CCTACTGGGCCATTCAGAGGTCATTGAGCATATG here?
Answer: 0.462

Question: Which PBM binding z-score does the source give for ATACCAAGGTGATGGTGAGGTCGTTGATACTAAC here?
Answer: 0.462

Question: For CCTTACGGGTCACGAGGTTACAGCACGACGAGCG, which PBM binding z-score is on record?
Answer: 2.1

Question: For GATACAGGGTCAGCTAGAGGCCAGAGTATGGAAA, which PBM binding z-score is on record?
Answer: 0.574

Question: TGAATGAGGTTAAAGATCAGGGACCGTGGCGTCG was tested. Which PBM binding z-score did it give?
Answer: 0.149

Question: For CAAACTTGGTCACGAAAGGTCAAAGTCGAATGAC, which PBM binding z-score is on record?
Answer: 3.25

Question: With GGAACGAGGGCAAAGTTGATTGCATCTGTCGACG as the sequence, how does the PBM binding z-score read?
Answer: -0.237

Question: With CCTCGGAGGACAGAAGGTCAGAGCGGTCCGCTTT as the sequence, how does the PBM binding z-score read?
Answer: 0.122

Question: For CAGCCTCGGTCAGGGCCAGTATAGGAGGAACGTT, which PBM binding z-score is on record?
Answer: -0.656

Question: How did the PBM binding z-score turn out when TCGAGTAGGTTAGTCGAGGCATTCAGCCAACATA was run?
Answer: -0.326

Question: Which PBM binding z-score does the source give for CGTCCAATGTCATAGGAGGTCAGTGAAGACAGAT here?
Answer: 0.765

Question: GCTGCTTGGTCAGGTTGGTCAGCTAACGGGTACG was tested. Which PBM binding z-score did it give?
Answer: -0.538

Question: How did the PBM binding z-score turn out when GCAGACAGGTGAAGCGCAGGTAACTCAGGGTGGC was run?
Answer: -1.03

Question: Which PBM binding z-score does the source give for GCTAGCAGGCCATTTGGGTCCCTCAATGACGGGC here?
Answer: -1.25

Question: ATCTCTAGGTTACCAAGTTCAGTGAATGCCGAAC was tested. Which PBM binding z-score did it give?
Answer: 1.16

Question: CGTCCAAGGTCAATGCTAAGTCAGTGAAAGCATT was tested. Which PBM binding z-score did it give?
Answer: 0.642

Question: ATCGAAAGGTCTAGGTGAGTATAGAGAAAGGGAA was tested. Which PBM binding z-score did it give?
Answer: 0.837

Question: CATACAGGGTCAGCTTGGCCAGAGTAGGGACGGC was tested. Which PBM binding z-score did it give?
Answer: 0.544

Question: With CCTACTGGGCTACGAAAGGTCATTGATTCAGTGA as the sequence, how does the PBM binding z-score read?
Answer: 0.708

Question: With ATATGTAGGTTGCATCCGGGTCATTCAGGCTATG as the sequence, how does the PBM binding z-score read?
Answer: 0.0936

Question: Which PBM binding z-score does the source give for TAGCCTAGGTCATTCAAGGGCCAGTATAGAAAGC here?
Answer: 0.561

Question: Which PBM binding z-score does the source give for AGAATGAGGATACCAAAGATCAGGGAAACGCTTG here?
Answer: -0.258

Test system: RARb:RXRa (NR concentration 270 nM, RXRa partner concentration 90 nM)
Test: as above
Outline: as §1

Question: How did the PBM binding z-score turn out when TAGACTAGGTCATTCAGGGGCCAGTATAGAAAGC was run?
Answer: 3.64

Question: TGTGCTAGGTCAGTTGGTCAGCTAACGAGCTGCC was tested. Which PBM binding z-score did it give?
Answer: 3.26

Question: TTACCACGGTGAAGGTCGTTGATCCCTCTGTAGA was tested. Which PBM binding z-score did it give?
Answer: 1.17

Question: With TTACCAAGGTGAGCTGAGGTCGTTCATCCAACTC as the sequence, how does the PBM binding z-score read?
Answer: 1.74

Question: For ATCGGAAGGTCGACGAGGTGAGTATACACCGTTT, which PBM binding z-score is on record?
Answer: 2.51

Question: For CCAGACAGGTGAAAGGTAACTTAGTCTGGTACGC, which PBM binding z-score is on record?
Answer: 1.15

Question: With AGTCAAAGTTCAGGGCGAGGTAACGTAAAGCACG as the sequence, how does the PBM binding z-score read?
Answer: 4.49

Question: How did the PBM binding z-score turn out when TCTGGTTGGTCACGGAGGTCACACACGACGGGTA was run?
Answer: 4

Question: How did the PBM binding z-score turn out when TTACCAAGGTTAAGGTCGTTGATCCCTCTGTAGA was run?
Answer: 3.04

Question: For CCTCGGAGGACAAGAGGAGGTCAGAGCTGCCAGA, which PBM binding z-score is on record?
Answer: 2.54

Question: Which PBM binding z-score does the source give for GCTTACGGGTCAAAGGATATAGCATGAATAGAAT here?
Answer: 3.54

Question: With CGTCCAAGGTAAAAGGTCAGTGAAGAGATGACGG as the sequence, how does the PBM binding z-score read?
Answer: 4.44

Question: For CGTCCAAGGTCAGGGTCAGTGAAAGAGACTCGAA, which PBM binding z-score is on record?
Answer: 5.2

Question: With ATCTCTAGGTAAAGTTCGGTGAAAGATCGATAGA as the sequence, how does the PBM binding z-score read?
Answer: 0.896

Question: For CAAACTAGGTCGAGGTCAAAGTCGGTTTGTGCCA, which PBM binding z-score is on record?
Answer: 4.28

Question: Which PBM binding z-score does the source give for CCTAACGGGTCACGAGGTTATAGCACGACGAGCG here?
Answer: 4.27

Question: For CAAACTAGGTCACGAAAGGCCAAAGTCGAATGAC, which PBM binding z-score is on record?
Answer: 4.56

Question: With CGTGCAAGGTCAATGCTAGGTCAGTGAAAGCATT as the sequence, how does the PBM binding z-score read?
Answer: 5.34

Question: How did the PBM binding z-score turn out when CCTACTGGGCCATTCAGAGGTCATTGAGCATATG was run?
Answer: 3.14

Question: How did the PBM binding z-score turn out when ATACCAAGGTGATGGTGAGGTCGTTGATACTAAC was run?
Answer: 1.17

Question: Which PBM binding z-score does the source give for CCTTACGGGTCACGAGGTTACAGCACGACGAGCG here?
Answer: 4.71

Question: With GATACAGGGTCAGCTAGAGGCCAGAGTATGGAAA as the sequence, how does the PBM binding z-score read?
Answer: 4.22

Question: TGAATGAGGTTAAAGATCAGGGACCGTGGCGTCG was tested. Which PBM binding z-score did it give?
Answer: 1.96

Question: With CAAACTTGGTCACGAAAGGTCAAAGTCGAATGAC as the sequence, how does the PBM binding z-score read?
Answer: 4.68

Question: GGAACGAGGGCAAAGTTGATTGCATCTGTCGACG was tested. Which PBM binding z-score did it give?
Answer: 2.18

Question: For CCTCGGAGGACAGAAGGTCAGAGCGGTCCGCTTT, which PBM binding z-score is on record?
Answer: 3.18

Question: With CAGCCTCGGTCAGGGCCAGTATAGGAGGAACGTT as the sequence, how does the PBM binding z-score read?
Answer: 2.01

Question: Which PBM binding z-score does the source give for TCGAGTAGGTTAGTCGAGGCATTCAGCCAACATA here?
Answer: -0.133

Question: For CGTCCAATGTCATAGGAGGTCAGTGAAGACAGAT, which PBM binding z-score is on record?
Answer: 2.9

Question: For GCTGCTTGGTCAGGTTGGTCAGCTAACGGGTACG, which PBM binding z-score is on record?
Answer: 0.63

Question: Which PBM binding z-score does the source give for GCAGACAGGTGAAGCGCAGGTAACTCAGGGTGGC here?
Answer: 0.497

Question: How did the PBM binding z-score turn out when GCTAGCAGGCCATTTGGGTCCCTCAATGACGGGC was run?
Answer: -0.116

Question: How did the PBM binding z-score turn out when ATCTCTAGGTTACCAAGTTCAGTGAATGCCGAAC was run?
Answer: 2.31

Question: How did the PBM binding z-score turn out when CGTCCAAGGTCAATGCTAAGTCAGTGAAAGCATT was run?
Answer: 5.01

Question: With ATCGAAAGGTCTAGGTGAGTATAGAGAAAGGGAA as the sequence, how does the PBM binding z-score read?
Answer: 1.71

Question: With CATACAGGGTCAGCTTGGCCAGAGTAGGGACGGC as the sequence, how does the PBM binding z-score read?
Answer: 3.99

Question: CCTACTGGGCTACGAAAGGTCATTGATTCAGTGA was tested. Which PBM binding z-score did it give?
Answer: 3.88

Question: How did the PBM binding z-score turn out when ATATGTAGGTTGCATCCGGGTCATTCAGGCTATG was run?
Answer: 1.4

Question: For TAGCCTAGGTCATTCAAGGGCCAGTATAGAAAGC, which PBM binding z-score is on record?
Answer: 3.9

Question: For AGAATGAGGATACCAAAGATCAGGGAAACGCTTG, which PBM binding z-score is on record?
Answer: -0.0511
